Screening results from PubChem BioAssay.
This is one part of a sample in which hits are shown more often than they occur.
TDP-43 tox inh: TDP-43 toxicity inhibition in yeast; yeast TDP-43 toxicity rescue, BacTiter-Glo growth, 24 h; Potency, µM (titrated, usually from 46.1 µM), hits mostly activators; hit rate 0.45% among 45,000; active = well fitted activation curve with a large enough effect; also: nearly all actives have a fitted effect of over 55% in size
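TDP-43-expressing yeast, pregrown in raffinose, seeded at OD600 0.02 in galactose medium with compound for 24 hr at 30 deg C. Growth read by BacTiter-Glo luminescence, so rescue of toxicity appears as activation.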
A number is an active result; i = inactive.

SMILES | TDP-43 tox inh
O=C(c1ccco1)c1cn(CC(=O)N2CCCc3ccccc32)c2ccccc12 | 18µM
CC(C)(C)CC(=O)Nc1nnc(SCC(=O)NC2CCCCC2)s1 | i
CN(C)c1ccc(/C=N/Nc2nncc3ccccc23)cc1 | i
CCCSc1ncc(Cl)c(C(=O)Nc2c(C(=O)c3ccc(F)cc3)oc3ccccc23)n1 | i
CCCOc1cccc(C2C(C(=O)c3cccs3)=C(O)C(=O)N2Cc2cccnc2)c1 (centres undefined) | i
